Calls of active or inactive are those of the source. Rule for the calls: active = hit-call score of the fitted dose curve at least 0.9, where 1 is the maximum; inactive = score below 0.9.
Target: rat Vesicular Monoamine Transporter (VMAT2), Slc18a2 (gene 25549) (UniProt Q01827)
Assay: ERF_TW_TR_rSLC18A2: Eurofins (ERF) Radioligand Binding LeadHunter Assay for rat Vesicular Monoamine Transporter (VMAT2) Antagonism
Protocol: ERF_TW_TR_rSLC18A2 is a biochemical, single-readout assay that uses extracted gene-proteins in a cell-free assay. Measurements were taken 0.5 hour after chemical dosing in a 96-well plate. See VMAT2 Rat Vesicular Monoamine Transporter Binding (Antagonist Radioligand) Assay, Panlabs.ERF_TW_TR_rSLC18A2 is an assay component calculated from the ERF_TW_TR_rSLC18A2 assay. It is designed to measure radioligand binding using a type of binding reporter as detected by scintillation counting with radiometry technology.Data from the assay component ERF_TW_TR_rSLC18A2 was analyzed at the assay endpoint, ERF_TW_TR_rSLC18A2, in the positive analysis fitting direction relative to DMSO as the negative control and baseline of activity. Using a type of binding reporter, loss-of-signal activity can be used to understand changes in transporter binding as they relate to gene SLC18A2. To generalize the intended target to other relatable targets, this assay endpoint is annotated to the transporter intended target family, where the subfamily is vesicular transporter.
This assay measures binding of [3H]Dihydrotetrabenazine to sites associated with the vesicular monoamine uptake transporter. […] Membranes are filtered and washed, the filters are then counted to determine [3H]Dihydrotetrabenazine specifically bound. […]

Chain of rat Vesicular Monoamine Transporter (VMAT2), Slc18a2 (gene 25549) (Q01827 whole entry, looked up): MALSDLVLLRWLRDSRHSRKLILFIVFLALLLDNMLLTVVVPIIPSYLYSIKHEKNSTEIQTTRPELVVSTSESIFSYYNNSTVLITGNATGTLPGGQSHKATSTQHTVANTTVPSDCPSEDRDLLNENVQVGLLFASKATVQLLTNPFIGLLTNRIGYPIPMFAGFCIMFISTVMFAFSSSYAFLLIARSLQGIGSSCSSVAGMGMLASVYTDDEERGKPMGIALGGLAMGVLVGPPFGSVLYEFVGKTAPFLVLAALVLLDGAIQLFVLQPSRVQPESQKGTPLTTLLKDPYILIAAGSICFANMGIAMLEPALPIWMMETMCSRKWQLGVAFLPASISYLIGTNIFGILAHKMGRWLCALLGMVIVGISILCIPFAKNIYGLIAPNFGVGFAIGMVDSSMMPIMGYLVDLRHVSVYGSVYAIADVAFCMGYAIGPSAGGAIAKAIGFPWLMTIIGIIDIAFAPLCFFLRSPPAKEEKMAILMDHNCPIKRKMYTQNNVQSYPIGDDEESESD

Row | Compound | AC50
1 | COc1cc(CCC(=O)CC(=O)CCc2ccc(O)c(OC)c2)ccc1O | 5000 nM (active)
2 | O=C(/C=C/c1ccc(O)cc1)CC(=O)/C=C/c1ccc(O)cc1 | 283 nM (active)
